Assay results from the OligoGym collection.

biological target: PPM1J; assay: pooled miR-30 sensor sort-seq; sequence = guide strand; conditions: shRNA
Also: reference of the scale not given here.

| Sequence | sensor-assay potency score (higher = more potent) |
| --- | --- |
| TAGCACATCATCTGGGCAGTGC | -0.403 |
| TTCACTGCCTAGCAGCTCTGGT | -0.516 |
| TACTCCTGTAACACTCCTCCGA | -0.279 |
| TTGATGACCTCGGCGTAGCCTG | -0.901 |
| TAGATCACAACCAGTGCACAGC | -0.65 |
| TCGATCTTTTTGTAGGCCCAGC | -1.4 |
| ACAGTCAGTAGTGACATCCCAC | -0.629 |
| TTGGATATAGCGGACATCCCTT | -0.328 |
| TCTTTTTGTAGGCCCAGCCGGT | -1.16 |
| TTCCGGACAATGATGGCCCTGC | 0.189 |
| AAGTATCTCTACCAGGTCCTTT | -0.98 |
| TAGCAGGTAGATCACAACCAGT | -1.29 |

biological target: PPP1R13B; assay: as above; conditions: shRNA

| Sequence | sensor-assay potency score (higher = more potent) |
| --- | --- |
| TAAGAGTTCCTTCTGCTGCTGA | 0.621 |
| TTCACTGATTCGCTTGTCCATC | -0.504 |
| TTACATTTCTCTGAGTTCGTTG | -0.0932 |
| TTCAGAAATAGACTGCTGCTGA | 0.172 |
